Records with an inconclusive call do not appear. Entries that show only a call come without a potency. Calls of active or inactive are those of the source. Calls come from the whole dose curve.
Potency is the fitted concentration of half-maximal effect.

This assay is described as follows: qHTS assay to identify small molecule agonists of H2AX - cell viability counter screen (AID 1224847). Note: nearly all actives have a fitted effect of over 30% in size. The settings on record: CHO-K1 viability, CellTiter-Glo luminescence, 3 h; series mostly up to 154 µM. The text has this: National Center for Advancing Translational Sciences [NCATS]
NIH Chemical Genomics Center [NCGC]
U.S. Environmental Protection Agency [EPA]
National Institutes of Environmental Health Sciences [NIEHS]
National Toxicology Program [NTP]
U.S. Food and Drug Administration [FDA]
HTRF phospho-H2AX (Ser139) assay (Cisbio Bioassays, US) enables the quantitative detection of the histone variant H2AX when phosphorylated on serine 139. When double-stranded DNA breaks, either by ionizing radiation or endogenous physiological processes, H2AX becomes phosphorylated at Ser139. This phospho-Ser139 serves as a sensitive biomarker for the detection of such breaks, localizing the site of DNA repair. So, HTRF phospho-H2AX Ser139 is a pertinent assay to study genome stability, the cell cycle, DNA repair, and it serves as a biomarker for cancer, and to understand aging. Wild type CHO-K1 cells were used to identify the inducers of Phospho-H2AX Ser 139 from the Tox21 compound collections. Also cytotoxicity of the Tox21 10K compound library against the CHO-K1 cell line was tested by measuring the cell viability using CellTiter-Glo assay (Promega, Madison, WI).
Tox21 Assay Protocol Summary:
The CHO-K1 cells suspended in culture medium containing 10% FBS were dispensed at 1000 cells/ 3 ul/well in 1536-well white wall/solid bottom plates (Greiner Bio-One North America, NC) using a Multidrop Combi (Thermo Fisher Scientific Inc., Waltham, MA). After the assay plates were incubated at 37C overnight, 23 nl of compounds at 15 concentrations (from 5-48 columns) or positive control (from 1 to 4 columns) were transferred to the assay plates using a Pintool station (Wako, San Diego, CA) into each well resulting in a final DMSO concentration of 0.76%. After 3hr incubation at 37C, 3 uL/well CellTiter-Glo luminescent cell viability reagent (Promega Corporation, Madison, WI) was added using a Flying Reagent Dispenser (FRD) (Aurora Discovery, CA). After incubation at room temperature for 30 min, the luminescence intensity was read using a ViewLux plate reader (PerkinElmer, Waltham, MA).
For the compound `CCC=CC#N`, the Potency result is “inactive”.
Next, `COc1ncnc(NS(=O)(=O)c2ccc(N)cc2)c1OC`: “inactive”; `C=CC(C)(CCC=C(C)C)OC(=O)CC(C)C` (stereo not given): “inactive”; `CCOC(C)=O`: “inactive”.
The entry for `O=C1NC(=O)c2cc([N+](=O)[O-])ccc21` is “inactive”; for `CN1C(=O)c2ccccc2C1=O` it is “inactive”.
The entry for `O=C(Nc1cccc2c(=O)cc(-c3nn[nH]n3)oc12)c1ccc(OCCCCc2ccccc2)cc1` is “inactive”; for `CCn1cc(C(=O)O)c(=O)c2cc(F)c(N3CCNCC3)cc21` it is “inactive”.
`O=Cc1c2ccccc2c(Cl)c2ccccc12`: the Potency result is “inactive”.
Next, `C[C@@H](CN(C)C)CN1c2ccccc2Sc2ccccc21`: “inactive”; `Cc1cscn1`: “inactive”; `CC1(C)O[C@@H]2C[C@H]3[C@@H]4C[C@H](F)C5=CC(=O)C=C[C@]5(C)[C@H]4[C@@H](O)C[C@]3(C)[C@]2(C(=O)CO)O1`: “inactive”.
In the case of `CO[C@]1(NC(=O)CSC(F)F)C(=O)N2C(C(=O)O)=C(CSc3nnnn3CCO)CO[C@H]21`, the Potency result is “inactive”.
The entry for `NCCNCCO` is “inactive”.
The figure for `CC(C)(C)CC(=O)OCC(=O)[C@@]1(O)CC[C@H]2[C@@H]3CCC4=CC(=O)C=C[C@]4(C)[C@H]3[C@@H](O)C[C@@]21C` is 55.2 µM (active).
Next, `O=C(O)C[C@H](NC(=O)OCc1ccccc1)C(=O)O`: “inactive”.
Turning to `CCOC(=O)OC(C)OC(=O)[C@@H]1N2C(=O)[C@@H](NC(=O)[C@H](N)c3ccccc3)[C@H]2SC1(C)C` (stereo not given in full), the Potency result was “inactive”.
Next, `CC(C)C=O`: “inactive”; `CS(=O)(=O)c1ccc(-c2cn3ccccc3n2)cc1`: 31 µM (active); `CN1C(C(=O)Nc2ccccn2)=C(O)c2sccc2S1(=O)=O`: “inactive”.
The entry for `CC(C)(C)C(=O)C(=O)O` is “inactive”; for `CN(C)CCC=C1c2ccccc2C=Cc2ccccc21` it is “inactive”.
Turning to `C/C=C\C/C=C/CCCCCCCCOC(C)=O`, the Potency result is “inactive”.
Consider `O=C(O)CCC(=O)C(=O)O`, for which the Potency result was “inactive”.
Next, `Cc1cc(O)c(C)c(C)c1O`: “inactive”.
Next, `CO/N=C(/C(=O)N[C@@H]1C(=O)N2C(C(=O)O)=C(COC(N)=O)CS[C@H]12)c1ccco1`: “inactive”; `CC(=O)Nc1ccc(C)cc1C`: “inactive”; `O[C@@H]1CO[C@H]2[C@@H]1OC[C@@H]2O`: “inactive”.
The entry for `O=C(O)CCCCCCCCCCCBr` is “inactive”.
`NNC(=O)CP(=O)(c1ccccc1)c1ccccc1`: the Potency result was “inactive”.
Next, `CCC(=O)OC`: “inactive”.
Next, `C[C@H]1C[C@H](O)c2ccsc2S1(=O)=O`: “inactive”; `COc1cc(C(=O)NCCCCCC(=O)O)cc(OC)c1OC`: “inactive”.
On to `NC(=O)c1ccncc1`, for which the Potency result was “inactive”.
Turning to `CCN(CC)CCNC(=O)COc1ccc(OC)cc1`, the Potency entry is “inactive”.
The entry for `OC(CCN1CCCC1)(c1ccccc1)C1CCCCC1` (stereo not given) is “inactive”; for `CCOC(=O)/C=C/C(=O)OCC` it is “inactive”; for `C(=C\c1ccccc1)/c1ccccc1` it is “inactive”.
The entry for `C1C[C@@H]2[C@H]3CC[C@H](C3)[C@@H]2C1` is “inactive”; for `C=C/C(C)=C/C/C=C(\C)CCC=C(C)C` it is “inactive”.

For the origin of these results see PubChem BioAssay (Tox21).
